# Screening data: PubChem, several laboratories
# This is a sample that favours compounds with a hit; in the whole collection about 2.2% have one here.
# IEC-6 cytotox = cytotoxicity in IEC-6 intestinal epithelial cells, primary screen, cytotoxicity control for KLF5 inhibitor project, cell-based, luminescence. IEC-6 cytotoxicity, luminescence viability. inhibition, % at 5 µM. 290,000 compounds, 0.78% hits. AID 1825, 2009
# Ba/F3 V617F tox = reduced viability of JAK2V617F-dependent Ba/F3 cells, primary screen, JAK2V617F inhibitor project, cell-based, Ba/F3 EpoR-JAK2V617F, luminescence; 220,000 compounds, 1.1% hits; ATP luminescence; inhibition, % at 5.6 µM; AID 1446, 2008;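 active means inhibition above the campaign mean plus 3 SD over all tested compounds, cut at about 24% in these data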;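 further: cytokine-independent growth of Ba/F3 cells driven by EpoR plus mutant JAK2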
# KLF5 inhibitor = KLF5 expression inhibitors, primary screen, DLD-1 cells, luminescence; DLD-1 KLF5 promoter-luciferase reporter; inhibition, % at 5 µM; 290,000 compounds, 0.23% hits; AID 1700, 2009;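 active means inhibition above a per-plate limit of that plate's mean compound inhibition plus 3 SD, cut at about 60% in these data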;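 further: higher means less KLF5 promoter-driven luciferase light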
# aSyn 5UTR inh = MLPCN primary screen, SNCA 5' untranslated region; alpha-synuclein 5'UTR reporter, inhibitor activity; inhibition, % (tested at 7.5 µM); 300,000 compounds, 0.82% hits; in the data active means inhibition above about 60%; inconclusive means no clear call, values can overlap the other calls;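 further: H4 neuroglioblastoma cells stably carrying SNCA 5'UTR luciferase fusion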
# BaF3 tox = parental Ba/F3 cell viability inhibition, counter-screen for JAK2V617F inhibitor project, murine pro-B, CellTiter-Glo luminescence | CellTiter-Glo ATP luminescence | inhibition, % at 5.6 µM | 220,000 compounds, 1.1% hits | AID 1486, 2009;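 active means inhibition above a per-campaign cutoff, the mean inhibition of all tested compounds plus 3 SD, cut at about 27% in these data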
# APP 5UTR inh = inhibitors of APP translation via 5'UTR reporter, primary screen, APP 5'UTR luciferase, SH-SY5Y cells | 190,000 compounds, 0.82% hits | inhibition, % at 2 µM | SH-SY5Y APP 5'UTR-luciferase reporter, luminescence;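 active means inhibition above a set limit, derived from the sample mean plus 3 SD, cut at about 45% in these data; inconclusive means one replicate passes the limit while the other fails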
# IEC-6 cytotox cf = cytotoxic compounds in IEC-6 epithelial cells, confirmation, cytotoxicity control, cell-based, luminescence | shares compounds with IEC-6 cytotox | inhibition, % at 5 µM | IEC-6 rat intestinal epithelial viability | 1,900 compounds, 63% hits
# A number is an active result; 0 = inactive; ? = inconclusive; - = not tested or not shown. Unless noted, no stated cut-off is given here; in the data, active means inhibition above about 22%; inactive means the rest.
SMILES,IEC-6 cytotox,Ba/F3 V617F tox,KLF5 inhibitor,aSyn 5UTR inh,BaF3 tox,APP 5UTR inh,IEC-6 cytotox cf
COc1ccc(CC(=O)N2N=C(c3ccncc3)CC2(O)C(F)(F)F)cc1 (stereo not given),24,0,0,0,0,0,30
COc1ccc(-n2nc(C(=O)NCC(=O)Nc3ccc(F)cc3)c3ccccc3c2=O)cc1,0,-,0,0,-,-,-
S=C(Nc1ccc(Cl)cc1)Nc1cccc2cnccc12,0,0,0,0,0,0,-
COc1ccc(CCNc2ncnc3sc(C)cc23)cc1OC,27,-,0,77,-,-,27
CC(C)(C)c1ccc(C2CC2C(=O)N/N=C\c2ccc[nH]2)cc1 (stereo not given),57.6,100.0,0,0,74.8,80.1,88.6
COc1ccc2cc1Oc1ccc(cc1)CC1c3c(cc(OC)c4c3Oc3cc5c(cc3O4)CCNC5C2)CCN1C (stereo not given),45,0,0,114,0,-,0
O=C(N/N=C/c1cccs1)c1ccc2ccccc2c1,29,-,0,0,-,-,0
C/C(=N\Nc1ncnc2sc(C)c(C)c12)c1ccccn1,91,-,0,105,-,-,94
C=CCOc1ccc(C2N3CC4(C)CN2CC(CCC)(C3)C4=O)cc1 (stereo not given),0,0,0,-,0,0,-
O=[N+]([O-])c1cc([N+](=O)[O-])c2oc(-c3ccccc3)c(Br)c2c1O,29,-,0,0,-,-,0
CC(=O)Nc1ccc(NC2=CC(=O)c3ccccc3C2=O)cc1,97,-,0,0,-,-,0
C=CCn1cc(C(=O)NCCOC)c(=O)c2cc(S(=O)(=O)N3CCCCCC3)ccc21,24.1,-,0,0,-,-,0
O=C1c2cccc3c([N+](=O)[O-])ccc(c23)C(=O)N1O,85,-,0,0,-,-,0
C=CCOC(=O)C1=C(C)NC(SCC(N)=O)=C(C#N)C1c1ccc(C)cc1 (stereo not given),0,0,0,0,0,-,-
CCOc1ccccc1NC(=O)c1cccc(NC(=O)c2ccco2)c1,55,82,0,0,68,91,52
O=C(CN1C(=O)C2CCCCC2C1=O)Nc1nc(-c2ccccn2)cs1 (stereo not given),41,0,0,0,0,0,0
CCN1CCN(CCNC(=O)c2ccc(/C=C3/Sc4ccccc4N(Cc4ccccc4C)C3=O)cc2)CC1,30,0,0,0,0,0,0
Cc1csc2ncnc(NC3CCN(Cc4ccccc4)CC3)c12,23,55,0,0,61,-,0
Cc1nn(CCO)c2ncc(C(=O)c3cc(F)ccc3O)cc12,0,-,0,0,-,-,-
COn1c(-c2ccc(Cl)cc2)nc2ncccc21,0,-,0,0,-,-,-
CCOC(=O)c1ccc(-c2c(-c3ccc4c(c3)OCO4)noc2-c2ccsc2)cc1F,0,-,0,0,-,-,-
CN(C)C(=O)COC(=O)c1ccccc1Nc1ccc(SC(F)F)cc1,45,0,0,0,0,0,37
CC(NC(=O)c1ccc([N+](=O)[O-])o1)C12CC3CC(CC(C3)C1)C2 (stereo not given),60,-,0,0,-,-,0
COc1cc2ncnc(NCc3ccc(F)cc3)c2cc1OC,25,-,0,0,-,-,32
CCC(C)NC(=O)NC(=O)N(C1CCCCC1)S(C)(=O)=O (stereo not given),0,0,0,0,0,0,-
O=[N+]([O-])c1ccc(Cl)c(C2Nc3cccc4cccc(c34)N2)c1,70,100,0,0,103,0,35
Cc1occc1C(=O)NNC(=O)CN1C(=O)NC(C)(c2ccccc2)C1=O (stereo not given),-,-,-,0,-,-,-
CCc1c(C)nc2ncnn2c1NCCc1ccccc1,0,0,0,0,0,0,-
Cc1cc(O)c(-c2cc(C(=O)Nc3ccc(S(=O)(=O)N4CCOCC4)cc3)[nH]n2)cc1C,0,0,0,0,0,0,-
